Experimental data from PubChem BioAssay AID1159580 (chemical genetic matrix, 2015).
In all, about 5,500 compounds went through this assay and about 2,000 (36%) were called active. About 18% were inconclusive and are not listed. Rule as the data show it: active = normalized growth mostly below about 0.91 (no sharp cut-off); inconclusive = no clear call, values can overlap the other calls; inactive = mostly above about 0.92. The list shows a part of the results.

Assay: chemical genetic growth profiling, strain panel (AID 1159580);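 also: tested at 20 µM; growth read once vehicle control cultures reached saturation at 30 °C; 1 = growth at the plate median or of vehicle wells; lower values mean less growth of the strain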
Settings: growth OD

Measured: normalized growth

CCc1ccc2c(O)c3c(cc2c1C(=O)OC)C(=O)c1c(O)ccc(O)c1C3=O
inactive: S. cerevisiae deletion strains, locus YJR066W, strain TOR1, stronger effect = lower value 0.895 | S. cerevisiae deletion strains, locus YJR075W, strain HOC1, stronger effect = lower value 0.981 | S. cerevisiae deletion strains, locus YKL068W, stronger effect = lower value 0.99 | S. cerevisiae deletion strains, locus YKL085W, strain MDH1 (second series), stronger effect = lower value 1.05 | S. cerevisiae deletion strains, locus YKL085W, strain MDH1, stronger effect = lower value 1.05 | S. cerevisiae deletion strains, locus YKL160W, strain elf1, stronger effect = lower value 0.996 | S. cerevisiae deletion strains, locus YKR001C, strain vps1, stronger effect = lower value 0.99 | S. cerevisiae deletion strains, locus YKR026C, strain gcn3, stronger effect = lower value 0.979 | S. cerevisiae deletion strains, locus YKR091W, strain srl3, stronger effect = lower value 0.995 | S. cerevisiae deletion strains, locus YLL001W, strain dnm1, stronger effect = lower value 0.973 | S. cerevisiae deletion strains, locus YLL026W, stronger effect = lower value 0.983 | S. cerevisiae deletion strains, locus YLL041C, strain sdh2, stronger effect = lower value 0.999 | S. cerevisiae deletion strains, locus YLR027C, strain aat2, stronger effect = lower value 0.994 | S. cerevisiae deletion strains, locus YLR039C, strain RIC1, stronger effect = lower value 0.961 | S. cerevisiae deletion strains, locus YLR058C, strain SHM2, stronger effect = lower value 0.956 | S. cerevisiae deletion strains, locus YLR102C, strain apc9, stronger effect = lower value 0.999 | S. cerevisiae deletion strains, locus YLR113W, strain HOG1, stronger effect = lower value 0.988 | S. cerevisiae deletion strains, locus YLR221C, strain rsa3, stronger effect = lower value 0.969 | S. cerevisiae deletion strains, locus YLR258W, strain gsy2, stronger effect = lower value 0.989 | S. cerevisiae deletion strains, locus YLR262C, strain YPT6 (second series), stronger effect = lower value 0.956 | S. cerevisiae deletion strains, locus YLR262C, strain YPT6, stronger effect = lower value 0.95 | S. cerevisiae deletion strains, locus YLR268W, strain sec22, stronger effect = lower value 0.98 | S. cerevisiae deletion strains, locus YLR320W, strain mms22, stronger effect = lower value 0.98 | S. cerevisiae deletion strains, locus YLR330W, strain CHS5, stronger effect = lower value 1 | S. cerevisiae deletion strains, locus YLR342W, strain FKS1 (second series), stronger effect = lower value 0.977 | S. cerevisiae deletion strains, locus YLR342W, strain FKS1, stronger effect = lower value 0.968 | S. cerevisiae deletion strains, locus YLR357W, strain rsc2, stronger effect = lower value 0.878 | S. cerevisiae deletion strains, locus YLR370C, strain arc18, stronger effect = lower value 0.949 | S. cerevisiae deletion strains, locus YLR371W, strain rom2, stronger effect = lower value 0.995 | S. cerevisiae deletion strains, locus YLR384C, strain iki3, stronger effect = lower value 1 | S. cerevisiae deletion strains, locus YLR418C, strain cdc73, stronger effect = lower value 0.932 | S. cerevisiae deletion strains, locus YML016C, strain PPZ1, stronger effect = lower value 0.983 | S. cerevisiae deletion strains, locus YML032C, strain rad52, stronger effect = lower value 0.932 | S. cerevisiae deletion strains, locus YML120C, strain ndi1, stronger effect = lower value 0.999 | S. cerevisiae deletion strains, locus YML124C, strain tub3, stronger effect = lower value 0.998 | S. cerevisiae deletion strains, locus YMR078C, strain ctf18, stronger effect = lower value 0.997 | S. cerevisiae deletion strains, locus YMR125W, strain sto1, stronger effect = lower value 1.01 | S. cerevisiae deletion strains, locus YMR129W, stronger effect = lower value 0.966 | S. cerevisiae deletion strains, locus YMR205C, strain PFK2, stronger effect = lower value 0.984 | S. cerevisiae deletion strains, locus YMR223W, strain ubp8, stronger effect = lower value 0.933 | S. cerevisiae deletion strains, locus YMR231W, strain pep5, stronger effect = lower value 0.995 | S. cerevisiae deletion strains, locus YMR307W, strain GAS1, stronger effect = lower value 0.998 | S. cerevisiae deletion strains, locus YNL067W, strain RPL9B, stronger effect = lower value 0.973 | S. cerevisiae deletion strains, locus YNL071W, strain lat1, stronger effect = lower value 1 | S. cerevisiae deletion strains, locus YNL153C, strain GIM3, stronger effect = lower value 0.954 | S. cerevisiae deletion strains, locus YNL183C, strain NPR1, stronger effect = lower value 0.908 | S. cerevisiae deletion strains, locus YNL209W, strain ssb2, stronger effect = lower value 0.981 | S. cerevisiae deletion strains, locus YNL233W, strain BNI4, stronger effect = lower value 0.98 | S. cerevisiae deletion strains, locus YNL248C, strain rpa49, stronger effect = lower value 0.961 | S. cerevisiae deletion strains, locus YNL250W, strain rad50, stronger effect = lower value 0.972 | S. cerevisiae deletion strains, locus YNL271C, strain bni1, stronger effect = lower value 0.965 | S. cerevisiae deletion strains, locus YNL298W, strain CLA4, stronger effect = lower value 0.985 | S. cerevisiae deletion strains, locus YNL307C, strain MCK1, stronger effect = lower value 1 | S. cerevisiae deletion strains, locus YNL322C, strain KRE1 (second series), stronger effect = lower value 0.979 | S. cerevisiae deletion strains, locus YNR049C, strain mso1, stronger effect = lower value 0.967 | S. cerevisiae deletion strains, locus YNR052C, strain pop2, stronger effect = lower value 0.984 | S. cerevisiae deletion strains, locus YOL006C, strain TOP1, stronger effect = lower value 1.07 | S. cerevisiae deletion strains, locus YOL012C, strain htz1 0.673 | S. cerevisiae deletion strains, locus YOL147C, strain pex11, stronger effect = lower value 1.01 | S. cerevisiae deletion strains, locus YOR001W, strain rrp6, stronger effect = lower value 0.973 | S. cerevisiae deletion strains, locus YOR061W, strain CKA2, stronger effect = lower value 0.957 | S. cerevisiae deletion strains, locus YOR069W, strain VPS5, stronger effect = lower value 0.999 | S. cerevisiae deletion strains, locus YOR070C, strain gyp1, stronger effect = lower value 0.988 | S. cerevisiae deletion strains, locus YOR080W, strain dia2, stronger effect = lower value 0.991 | S. cerevisiae deletion strains, locus YOR083W, strain WHI5, stronger effect = lower value 0.98 | S. cerevisiae deletion strains, locus YOR106W, strain vam3, stronger effect = lower value 0.964 | S. cerevisiae deletion strains, locus YOR136W, strain idh2, stronger effect = lower value 1.01 | S. cerevisiae deletion strains, locus YOR144C, strain elg1, stronger effect = lower value 0.993 | S. cerevisiae deletion strains, locus YOR184W, strain ser1, stronger effect = lower value 0.965 | S. cerevisiae deletion strains, locus YOR231W, strain MKK1, stronger effect = lower value 0.965 | S. cerevisiae deletion strains, locus YOR265W, strain rbl2, stronger effect = lower value 0.987 | S. cerevisiae deletion strains, locus YOR270C, strain vph1, stronger effect = lower value 0.827 | S. cerevisiae deletion strains, locus YOR290C, strain snf2, stronger effect = lower value 0.929 | S. cerevisiae deletion strains, locus YOR316C, strain cot1, stronger effect = lower value 0.992 | S. cerevisiae deletion strains, locus YPL051W, strain arl3, stronger effect = lower value 0.953 | S. cerevisiae deletion strains, locus YPL078C, strain atp4, stronger effect = lower value 0.977 | S. cerevisiae deletion strains, locus YPL106C, strain sse1, stronger effect = lower value 0.974 | S. cerevisiae deletion strains, locus YPL240C, strain hsp82, stronger effect = lower value 0.983 | S. cerevisiae deletion strains, locus YPL241C, strain CIN2, stronger effect = lower value 0.99 | S. cerevisiae deletion strains, locus YPL256C, strain CLN2, stronger effect = lower value 1.03 | S. cerevisiae deletion strains, locus YPR119W, strain clb2, stronger effect = lower value 1 | S. cerevisiae deletion strains, locus YPR141C, strain kar3, stronger effect = lower value 0.979 | S. cerevisiae deletion strains, locus YPR163C, strain tif3, stronger effect = lower value 1.01 | S. cerevisiae deletion strains, locus YPR167C, strain met16, stronger effect = lower value 0.965 | S. cerevisiae deletion strains, strain wtn01, stronger effect = lower value 1 | S. cerevisiae strains, strain wild type, stronger effect = lower value 0.971
active: S. cerevisiae deletion strains, locus YMR058W, strain fet3, stronger effect = lower value 0.762
